Assay outcomes from PubChem.
GSTO1 counter – counter-screen for RBBP9 inhibitors: inhibitors of human GSTO1 | P78417 | recombinant GSTO1, activity-based probe fluorescence polarization | inhibition, % at 5.96 µM | 300,000 tested, 1.1% active | AID 1974;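 active = inhibition above the campaign mean inhibition plus 3 SD, cut at about 35% in these data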
PME-1 primary – PME-1 (human) inhibition. inhibition, % at 5.9 µM. recombinant PME-1, FP-Rh probe fluorescence polarization. 320,000 tested, 0.53% active;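 active = inhibition above the campaign mean of all compounds plus 3 SD, cut at about 26% in these data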;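 note: competitive labeling of PME-1 active site by serine hydrolase directed probe; inhibitors block probe labeling so polarization falls and inhibition rises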
Target sequence (Q9Y570 whole entry, looked up): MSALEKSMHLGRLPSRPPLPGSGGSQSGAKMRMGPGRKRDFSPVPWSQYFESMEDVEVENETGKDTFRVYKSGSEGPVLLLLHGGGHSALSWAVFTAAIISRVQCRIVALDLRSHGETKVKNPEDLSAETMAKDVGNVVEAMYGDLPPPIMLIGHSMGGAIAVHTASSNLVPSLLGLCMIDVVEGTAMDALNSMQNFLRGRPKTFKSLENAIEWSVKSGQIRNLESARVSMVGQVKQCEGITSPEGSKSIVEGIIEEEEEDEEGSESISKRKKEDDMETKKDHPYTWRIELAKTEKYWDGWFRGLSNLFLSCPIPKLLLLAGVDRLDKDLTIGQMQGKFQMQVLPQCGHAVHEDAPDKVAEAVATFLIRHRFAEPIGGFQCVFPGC
LYPLA1 inh – LYPLA1 (human) inhibition in PME1 counter-screen; inhibition, % at 5.9 µM; recombinant LYPLA1, FP-Rh probe fluorescence polarization; AID 2174; 320,000 tested, 0.16% active;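 active = inhibition above the mean of all tested compounds plus 3 SD, set per campaign, cut at about 14% in these data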;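 note: inhibitors block serine hydrolase probe labeling of LYPLA1 so polarization falls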
PAD4 FP inh – PAD4 (human) enzyme inhibition | Q9UM07 | recombinant PAD4, RCA probe fluorescence polarization | inhibition, % at 6.36 µM | 330,000 tested, 0.41% active | AID 485272;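 active = percent inhibition above a cutoff equal to the mean of all tested compounds plus 3 SD, cut at about 15% in these data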
LYPLA2 inh – blocks human lysophospholipase 2, a PME1 counter-screen; 320,000 tested, 0.38% active; inhibition, % at 5.9 µM; recombinant LYPLA2, FP-Rh probe fluorescence polarization; O95372;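 active = inhibition above the screen-wide mean plus 3 SD, limit set per campaign, cut at about 26% in these data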
Fam108B inh – counter-screen for RBBP9 inhibitors: inhibitors of mouse Fam108B | recombinant Fam108B, FP-Rh probe fluorescence polarization | inhibition, % at 9.51 µM | 300,000 tested, 0.33% active | AID 1947;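 active = inhibition above the screen mean inhibition plus 3 SD, computed separately per campaign, cut at about 18% in these data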;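 note: inhibitors lower polarization as less probe binds the enzyme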
GSTO1 confirm – GSTO1 (human) inhibition, confirmation | 2,400 tested, 54% active | shares compounds with GSTO1 counter | recombinant GSTO1, probe fluorescence polarization | AID 2176 | inhibition, % at 5.96 µM;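 active = inhibition above the primary screen's cutoff, its mean inhibition plus 3 SD, cut at about 35% in these data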;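 note: loss of polarization as inhibitors block binding of rhodamine sulfonate ester activity probe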
LYPLA1 confirm – counter-screen for PME1 inhibitors: confirmation of human LYPLA1 inhibitors. shares compounds with LYPLA1 inh. recombinant LYPLA1, FP-Rh probe fluorescence polarization. 480 tested, 69% active. AID 2233. inhibition, % at 5.9 µM;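 active = mean inhibition across replicates above the hit cutoff set in the primary screen, cut at about 15% in these data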;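 note: loss of FP-Rh probe labeling of LYPLA1 seen as lower polarization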
LYPLA2 conf – LYPLA2 (human) inhibition, confirmation counter-screen | shares compounds with LYPLA2 inh | recombinant LYPLA2, FP-Rh probe fluorescence polarization | inhibition, % at 5.9 µM | 1,100 tested, 72% active | AID 2232;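 active = mean inhibition across replicates above the hit cutoff set in the primary screen, cut at about 26% in these data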;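 note: blocked labeling of the enzyme by serine hydrolase FP-Rh probe lowers polarization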
PAD4 FP conf – PAD4 (human) inhibition, confirmed; shares compounds with PAD4 FP inh; recombinant PAD4, RCA probe fluorescence polarization; inhibition, % at 6.36 µM; 1,200 tested, 28% active;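 active = mean inhibition across replicates above the hit cutoff set by the earlier primary screen, cut at about 15% in these data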;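 note: inhibitors block active-site labeling by the probe so polarization falls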
A number is an active result; 0 = inactive; - = not tested or not shown. Shown are actives, neighbours in structure and some others; about 1.8% of the full set was active somewhere.

SMILES	GSTO1 counter	PME-1 primary	LYPLA1 inh	PAD4 FP inh	LYPLA2 inh	Fam108B inh	GSTO1 confirm	PAD4 FP conf	others
O=[N+]([O-])c1ccccc1Cl	-	0	0	0	0	-	-	-
CCN(CC)C(=O)c1ccc(NC(=O)COc2ccc(-c3nn(C)c(=O)c4ccccc34)cc2)cc1	0	0	0	0	31.7	0	-	-	LYPLA2 conf=31.4
CCOC(=O)c1c(NC(=O)c2c(N)n(CCCOC)c3nc4ccccc4nc23)sc2c1CCCC2	0	0	0	0	0	0	-	-
Oc1c(Cl)c(Cl)c(Cl)c(Cl)c1Cl	0	0	0	0	28.1	0	-	-	LYPLA2 conf=34.3
CN(C)c1ccc(C2C3C=CC(C3)C2(C#N)C(=O)O)c(Br)c1 (stereo not drawn)	0	0	0	0	0	0	-	-
CC(C)[C@]12CC(=O)[C@H](C)[C@H]1C2	-	0	0	0	0	-	-	-
CC(C)[C@H]1C(=O)N2CCC[C@H]2[C@]2(O)O[C@](NC(=O)[C@@H]3C=C4c5cccc6[nH]cc(c56)C[C@H]4N(C)C3)(C(C)C)C(=O)N12	59.0	0	0	28.9	0	0	0	0
N#CC(c1ccccc1)N1CCOCC1 (stereo not drawn)	0	0	0	0	0	0	-	-
CC(=NCCc1c[nH]c2ccccc12)c1c(O)n(Cc2ccccc2)c(=O)[nH]c1=O	0	0	0	0	30.8	0	-	-	LYPLA2 conf=27.4
CCCCn1c(=O)c(C=Nc2cccnc2Cl)c(O)n(CCCCl)c1=O	0	0	0	0	0	0	-	-
CN(CC#CCN1CCCC1)C(=O)c1cccc(Cl)c1	0	0	0	0	0	0	-	-
COc1cc2c(cc1OC)-c1c3c(cc4c1[C@@H](C2)N(C)CC4)OCO3	78.6	0	0	56.9	0	0	69.8	0
COc1cc2c(cc1OC)-c1c(OC)c(OC)cc3c1C(C2)N(C)CC3 (stereo not drawn)	69.6	0	0	47.2	0	0	78.2	26.0
Cc1ccc(Cn2nnnc2CN2CCC(n3nnc4cc(C)ccc43)CC2)cc1	0	0	0	0	26.6	0	-	-	LYPLA2 conf=0
CC(C)CCn1c(N)c(C(=O)OCC2CCCO2)c2nc3ccccc3nc21 (stereo not drawn)	88.0	0	0	72.3	0	0	0	0
CCOc1ccccc1-n1c(O)c(C=Nc2ccc(N(CC)CC)cc2)c(=O)[nH]c1=O	54.1	0	0	37.6	0	0	0	0
CCCCCCn1c(N)c(C(=O)NCCN2CCOCC2)c2nc3ccccc3nc21	0	0	0	0	0	0	-	-
C[C@]12CC[C@H]3[C@@H](CCC4=CC(=O)CC[C@@H]43)[C@@H]1CC[C@@H]2O	-	-	-	0	-	-	-	-
CCCCCn1c(N)c(C(=O)NCc2cccs2)c2nc3ccccc3nc21	60.1	0	0	65.0	0	0	0	0
CCCCn1c(N)c(C(=O)OCC2CCCO2)c2nc3ccccc3nc21 (stereo not drawn)	81.3	0	0	69.4	0	0	0	0
NP(=O)(OCCCCc1ccccc1)Oc1ccccc1Cl (stereo not drawn)	0	41.4	19.2	0	0	0	-	-	LYPLA1 confirm=0
N[C@@]1(C(=O)O)CC[C@@H](C(=O)O)C1	0	0	0	0	0	0	-	-
CCCNC(=O)c1c(N)n(Cc2ccc3c(c2)OCO3)c2nc3ccccc3nc12	0	0	0	0	0	0	-	-
CCN(CC)c1ccc(N=Cc2c(O)n(-c3ccccc3)c(=O)[nH]c2=O)cc1	42.3	0	0	18.2	0	0	0	0
CC1CCC(N2CCN(C(=O)COc3ccccc3)CC2)CC1 (stereo not drawn)	0	0	0	0	0	0	-	-
